# Laboratory results published in PubChem BioAssay AID624246 (National Center for Advancing Translational Sciences (NCATS), 2012).
# The campaign covered roughly 370,000 compounds. About 100 (0.027%) were called active. The call rests on the fitted dose curve; in most records, active means well fitted inhibition curve with a large enough effect in the polarisation, with a control signal flat; inconclusive means small, poorly fitted or top-dose-only effect, or effect the other way, or a change in a side signal; inactive means no such curve, though single readings can be large or run the other way; the % refers to the polarisation. The list comes from a sample in which actives are over-represented; it also holds similar structures and randomly drawn compounds.
# Target: Transcriptional regulator ERG (Homo sapiens) (UniProt P11308)
# Sequence (P11308 whole entry, looked up): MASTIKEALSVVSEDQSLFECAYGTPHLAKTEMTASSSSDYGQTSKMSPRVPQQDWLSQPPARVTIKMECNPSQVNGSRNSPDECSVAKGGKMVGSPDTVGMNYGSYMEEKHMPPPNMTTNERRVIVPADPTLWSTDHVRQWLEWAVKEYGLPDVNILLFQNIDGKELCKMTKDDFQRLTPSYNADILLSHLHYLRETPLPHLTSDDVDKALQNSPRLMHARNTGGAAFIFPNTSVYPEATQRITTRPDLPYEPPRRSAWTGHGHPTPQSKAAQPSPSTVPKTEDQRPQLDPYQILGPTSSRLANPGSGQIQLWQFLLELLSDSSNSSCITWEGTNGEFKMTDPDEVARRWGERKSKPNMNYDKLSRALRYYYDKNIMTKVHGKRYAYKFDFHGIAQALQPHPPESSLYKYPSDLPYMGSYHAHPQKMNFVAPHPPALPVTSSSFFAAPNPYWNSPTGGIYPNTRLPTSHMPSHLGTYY
# Experiment: qHTS for Small Molecule Inhibitors of the ERG Ets/DNA interaction; on FP activity, negative = inhibition: % of control where 0% means no effect
# Settings: fluorescence polarization, His-ERG Ets domain / labelled DNA; series mostly up to 76.9 µM; FP activity, negative = inhibition: at the top concentration
# Outline: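 His-tagged ERG Ets domain (1 uM in the protein solution; 300mM KCl, 50mM Tris-HCl, 1mM EDTA, 1mM DTT, pH 7.5) received compound, then a probe mix of 5 nM fluorescein-DNA and 100nM Texas-615-DNA. Fluorescence polarization was read for both dyes.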
# Potency means the concentration at half of the fitted maximal effect.
SMILES,"FP activity, negative = inhibition",Potency
Cc1c(NC(=O)Nc2ccc(F)c(Cl)c2)c(=O)n(-c2ccccc2)n1C,-5.55% (inactive),–
CC(C)(C)c1ccc(C(=O)Nc2ccc3c(c2)CCCN3C(=O)c2cccs2)cc1,-9.6% (inactive),–
COc1ccc(-c2nc(CS(=O)CC(=O)NCc3cccnc3)c(C)o2)cc1OC (stereo unspecified),2.92% (inactive),–
CCc1nnc2c3ccccc3nc(N3CCN(c4ccc(C)cc4C)CC3)n12,-1.84% (inactive),–
Cc1cc(C(=O)Nc2cccc(C(F)(F)F)c2)c2c(C)nn(-c3cccc(F)c3)c2n1,16.8% (inactive),–
CCN(CCCNC(=O)c1cc(Nc2ccc(OC)cc2)nc2ccccc12)c1cccc(C)c1,11.4% (inactive),–
Cc1nnc(N2CCC(C(=O)Nc3ccc(F)cc3)CC2)c2nn(-c3ccc(Cl)cc3)c(C)c12,4.61% (inactive),–
Cc1nnc(SCc2cc(=O)c3cc(F)ccc3[nH]2)n1C,-0.734% (inactive),–
CCCn1c2ccccc2c2cnn(CC(=O)N3CCCC(C(=O)OCC)C3)c(=O)c21 (stereo unspecified),1.31% (inactive),–
CCc1ccccc1NC(=O)c1sc2nc3c(cc2c1N)CN(Cc1ccccc1)CC3,2.85% (inactive),–
Cc1ccc(C)c(N2CCN(C(=O)Cn3ncc4c(=O)oc5ccc(C)cc5c43)CC2)c1,-2.21% (inactive),–
Cc1nn2c(=O)cc(COC(=O)CNC(=O)c3ccc(F)cc3)nc2s1,-9.84% (inactive),–
O=C(CCc1ccccc1)NCc1ccc2c(c1)CCN2C(=O)c1ccccc1,-1.84% (inactive),–
O=C(CSc1nc(Nc2ccc(F)c(F)c2)c2ccccc2n1)c1ccc(Cl)cc1,3.88% (inactive),–
Cc1ccc(N2CC(NC(=O)Cc3cccs3)CC2=O)cc1 (stereo unspecified),-1.63% (inactive),–
CCOc1ccccc1C(=O)NCc1ccc2c(c1)CCN2C(=O)c1ccc(F)cc1,-0.811% (inactive),–
COc1ccc(CCNC(=O)c2ccc(CSCc3ccc(C)cc3)o2)cc1OC,-0.298% (inactive),–
COc1cc(C(=O)Nc2ccc(OCc3cc(=O)n4ccc(C)cc4n3)cc2)cc(OC)c1OC,3.21% (inactive),–
Cc1cc(C)nc(NS(=O)(=O)c2ccc(NC(=O)c3cc(=O)c4ccc(C)c(C)c4o3)cc2)n1,5.27% (inactive),–
COc1ccc(-c2nc(CS(=O)CC(=O)NCc3ccccn3)c(C)o2)cc1 (stereo unspecified),–,35.5 µM (active)
COc1ccc(CNC(=O)CS(=O)Cc2nc(-c3cccc(C)c3)oc2C)cc1 (stereo unspecified),7.27% (inactive),–
CCCn1c(NCc2ccccc2F)nc2ccccc21,-2.58% (inactive),–
Cc1sc(C2C(C#N)=C(N)N(c3cccc(Cl)c3)C3=C2C(=O)CCC3)cc1CN1CCOCC1 (stereo unspecified),-0.155% (inactive),–
Cc1ccc(C(=O)Nc2ccc3[nH]c(=O)c(=O)[nH]c3c2)cc1,10.2% (inactive),–
Cc1ccc(C(=O)N2CCc3cc(CNC(=O)c4ccc(Br)cc4)ccc32)cc1,0.293% (inactive),–
Cc1ccc(S(=O)(=O)NCc2nc3nc(C)cc(C)n3n2)cc1,-0.121% (inactive),–
